Records with an inconclusive call do not appear. Active and inactive are the calls of the source. Unless noted, calls come from the whole dose curve; as a rule, active = well fitted curve in the direction sought with a large enough effect in the repeat runs; inconclusive = weak or mixed curves; inactive = no such curve, though single readings can be large; an effect the other way counts as inactive or inconclusive.
How the values were obtained:
[1] = qHTS RealTime-Glo MT Cell Viability Assay in HepG2 cells - 16 hour (AID 1224885); note: nearly all actives have a fitted effect of over 50% in size
Outline: (§1)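 Cells + NanoLuc/prosubstrate dispensed (600 cells/well) → 5 h at 37 C/5% CO2 → compounds in DMSO transferred → 40 h incubation at 37 C, luminescence read at 0, 8, 16, 24, 32, 40 h.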

[2] = qHTS RealTime-Glo MT Cell Viability Assay in HEK293 cells - 24 hour (AID 1224886); note: top concentration of the series differs between compounds; nearly all actives have a fitted effect of over 50% in size
Outline: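 Tox21 10K qHTS, HEK293, 600 cells/well, RealTime-Glo reagent co-dispensed with cells; 5 h preincubation, compound by pintool, 37 C, luminescence at 0–40 h.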

[3] = qHTS RealTime-Glo MT Cell Viability Assay in HEK293 cells - 8 hour (AID 1224887); note: top concentration of the series differs between compounds; nearly all actives have a fitted effect of over 50% in size
Outline: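 Real-time viability in HEK293: signal arises when living cells convert a prosubstrate for NanoLuc in the medium, so luminescence tracks viable cell number. Compound (23 nL, DMSO) added 5 h post-seeding; kinetic reads at 0–40 h, 37 C.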

[4] = A CellTox Green Cytotoxicity Assay to monitor cytotoxicity in HEK293 cells - 16 hour (AID 1224888); note: nearly all actives have a fitted effect of over 35% in size
Outline: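 Cells (HEK293, 600/well) and dye reagent are dispensed together. After 5 h at 37 C, 23 nL compound is pinned in. Plates stay at 37 C for 40 h with fluorescence read at 0h, 8h, 16h, 24h, 32h and 40h.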

[5] = qHTS RealTime-Glo MT Cell Viability Assay in HepG2 cells - 0 hour (AID 1224889); note: nearly all actives have a fitted effect of over 50% in size
Outline: as §1

[6] = A CellTox Green Cytotoxicity Assay to monitor cytotoxicity in HepG2 cells - 8 hour (AID 1224890); note: nearly all actives have a fitted effect of over 45% in size
Outline: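 Cells and non-lytic dye reagent are dispensed together (600 HepG2 cells/well) and incubated 5 h before DMSO compound transfer. Kinetic fluorescence is then recorded in the same wells during 40 h at 37 C.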

[7] = qHTS assay to identify small molecule antagonists of the estrogen receptor alpha (ER-alpha) signaling pathway using the BG1 cell line in the presence of 0.1 nM 17-beta-estradiol - cell viability counter screen (AID 1259241); note: nearly all actives have a fitted effect of over 40% in size
Outline: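 Cells were plated and left 24 hr, compounds in DMSO were pinned in, 17beta-estradiol was added to 0.1 nM final, and after 22 hr CellTiter-Fluor reagent was added for 30 min before fluorescence was read.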

[8] = qHTS assay to identify small molecule antagonists of the androgen receptor (AR) signaling pathway using the MDA cell line in the presence of 0.5 nM R1881 - cell viability counter screen (AID 1259242); note: nearly all actives have a fitted effect of over 45% in size
Outline: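 Steps: plate MDA-kb2 cells, rest 5 hr at 37C without CO2; pin in compounds in DMSO; add R1881 to 0.5 nM final; incubate 16 hr; add CellTiter-Fluor, 30 min; read fluorescence.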

[9] = biological target: Estrogen receptor (Homo sapiens) (UniProt P03372); assay: qHTS assay to identify small molecule antagonists of the estrogen receptor alpha (ER-alpha) signaling pathway using the BG1 cell line in the presence of 0.1 nM 17-beta-estradiol (AID 1259244); note: nearly all actives have a fitted effect of over 50% in size
Sequence of Estrogen receptor (Homo sapiens) (P03372 whole entry, looked up): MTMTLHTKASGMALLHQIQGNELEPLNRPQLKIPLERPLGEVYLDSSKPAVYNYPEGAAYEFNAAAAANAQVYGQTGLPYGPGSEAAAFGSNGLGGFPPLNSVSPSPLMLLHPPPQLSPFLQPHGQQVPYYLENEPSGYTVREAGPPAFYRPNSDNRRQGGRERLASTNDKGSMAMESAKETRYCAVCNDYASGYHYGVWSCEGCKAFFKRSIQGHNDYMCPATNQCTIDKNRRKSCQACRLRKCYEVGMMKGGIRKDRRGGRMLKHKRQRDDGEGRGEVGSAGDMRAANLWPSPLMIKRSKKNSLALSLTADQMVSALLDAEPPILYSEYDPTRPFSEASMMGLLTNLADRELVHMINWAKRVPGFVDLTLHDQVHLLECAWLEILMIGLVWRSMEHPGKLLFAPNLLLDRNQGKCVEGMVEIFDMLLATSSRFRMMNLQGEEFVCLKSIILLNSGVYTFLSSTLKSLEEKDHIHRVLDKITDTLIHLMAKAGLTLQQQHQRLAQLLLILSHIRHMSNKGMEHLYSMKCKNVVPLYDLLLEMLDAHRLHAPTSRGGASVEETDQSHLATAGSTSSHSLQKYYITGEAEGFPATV
Outline: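 Antagonist mode: compounds in DMSO are pinned onto VM7Luc4E2 reporter cells, 0.1 nM final 17beta-estradiol is added, and after 22 h at 37C luciferase luminescence is measured with ONE-Glo.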

[10] = qHTS assay to identify small molecule phospholipidosis (PLD) inducers (AID 1259344; active = well fitted curve in the direction sought with a large enough effect; an effect the other way counts as inactive or inconclusive)
Outline: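 After 4 h attachment on collagen I, HepG2 cells were dosed with compound alongside LipidTOX Red, kept 24 h at 37 C, fixed, and imaged for lamellar phospholipid pits.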

[11] = qHTS assay to identify small molecule HDAC inhibitors (AID 1259364); note: potency is the fitted concentration of half-maximal effect;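 note: wild-type HCT-116 cells with endogenous class I/II HDAC activity; nearly all actives have a fitted effect of over 45% in size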
Outline: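 Cells (HCT-116, wild type) are seeded at 1,500 per well, incubated overnight, treated with compound in DMSO for 2 hr, then developed with HDAC-Glo I/II reagent for 30 min at room temperature.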

[12] = qHTS assay to identify small molecule HDAC inhibitors - cell viability counter screen (AID 1259365)
Outline: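 Counter screen in wild-type HCT-116 cells: compounds dissolved in DMSO are pin-transferred onto overnight-plated cells and left 2hr at 37C. ATP-based CellTiter-Glo luminescence then measures viable cells.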

[13] = qHTS assay to identify small molecule agonists of the sonic hedgehog signaling (Shh) pathway - cell viability counter screen (AID 1259366); note: nearly all actives have a fitted effect of over 50% in size
Outline: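 Cells are plated at 2,000 per well and left 4hr at 37C, 5% CO2 before compound addition. After 23hr of treatment, CellTiter-Fluor reagent is added for 1hr at 37C and fluorescence is measured.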

[14] = qHTS assay to identify small molecule antagonists of the sonic hedgehog signaling (Shh) pathway - cell viability counter screen (AID 1259367); note: nearly all actives have a fitted effect of over 55% in size
Outline: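 Conditioned medium drove Shh signaling in 3T3 Gli1-Luc cells exposed to compounds at 37C and 5% CO2. Viability was determined from CellTiter-Fluor fluorescence, with reagent incubated 1 hr after 23 hr of treatment.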

[15] = qHTS assay to identify small molecule agonists of the sonic hedgehog signaling (Shh) pathway (AID 1259368; calls by dose curve;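 note: NIH/3T3-derived 3T3Gli1-Luc cells carrying a stable Gli1-driven firefly luciferase reporter; series mostly up to about 92 µM; nearly all actives have a fitted effect of over 15% in size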)
Outline: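 Cells of a mouse NIH/3T3 clone stably expressing luciferase under the Gli1 transcriptional response element are exposed to test chemicals for 24 hr at 37 C. Pathway activation is detected as a rise in luminescence.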

[16] = qHTS assay to identify small molecule antagonists of the sonic hedgehog signaling (Shh) pathway (AID 1259369; calls by dose curve; note: nearly all actives have a fitted effect of over 45% in size)
Outline: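 Cells are plated and held 4hr at 37 C, compounds (DMSO) are pinned in, conditioned medium is added to stimulate the pathway, and after 24hr luciferase reagent is added for 30min before luminescence is read.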

[17] = qHTS assay to identify small molecule agonists of the androgen receptor (AR) signaling pathway in the presence of an antagonist - cell viability counter screen (AID 1259379);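 note: MDA-kb2 human breast cancer cells carrying an MMTV luciferase reporter; series mostly up to about 92 µM; nearly all actives have a fitted effect of over 25% in size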
Outline: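 Cytotoxicity is assessed by CellTiter-Fluor in MDA-kb2 cells carrying an MMTV-driven luciferase reporter. Cells receive 3.0uM nilutamide plus compounds at 15 concentrations and incubate 16 hr at 37C without CO2 before fluorescence reading.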

[18] = qHTS assay to identify small molecule agonists of the estrogen receptor beta (ER-beta) signaling pathway - cell viability counter screen (AID 1259380); note: nearly all actives have a fitted effect of over 30% in size
Outline: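 Cytotoxicity is measured in parallel with the reporter screen: after 16 hr compound exposure at 37C and a 2 hr LiveBLAzer step, CellTiter-Glo is added to the same ER-beta-UAS-bla HEK293T wells and luminescence read after 30 min.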

[19] = biological target: Estrogen receptor beta (Homo sapiens) (UniProt Q92731); assay: qHTS assay to identify small molecule agonists of the estrogen receptor beta (ER-beta) signaling pathway (AID 1259377; active = well fitted activation curve with a large enough effect in the signal ratio in the repeat runs, not every such curve was filed as active; the % refers to the signal ratio)
Sequence of Estrogen receptor beta (Homo sapiens) (Q92731 whole entry, looked up, the tested form may be a part): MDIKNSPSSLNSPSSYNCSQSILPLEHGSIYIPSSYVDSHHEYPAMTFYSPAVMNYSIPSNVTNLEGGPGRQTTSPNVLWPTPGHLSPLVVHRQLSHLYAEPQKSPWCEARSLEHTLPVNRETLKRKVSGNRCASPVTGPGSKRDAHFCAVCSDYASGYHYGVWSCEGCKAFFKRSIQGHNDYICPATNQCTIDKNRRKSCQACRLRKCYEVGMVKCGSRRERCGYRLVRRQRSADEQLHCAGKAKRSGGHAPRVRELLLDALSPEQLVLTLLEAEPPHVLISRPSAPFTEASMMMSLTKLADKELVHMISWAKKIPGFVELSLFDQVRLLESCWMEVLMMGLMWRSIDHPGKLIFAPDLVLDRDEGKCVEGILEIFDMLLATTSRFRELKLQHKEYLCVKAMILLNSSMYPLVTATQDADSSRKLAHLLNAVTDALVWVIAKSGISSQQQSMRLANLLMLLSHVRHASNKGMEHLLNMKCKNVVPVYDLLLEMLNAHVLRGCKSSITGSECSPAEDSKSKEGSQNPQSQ
Outline: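 Agonist mode cell assay in GripTite HEK293T cells expressing an ER-beta fusion that drives beta-lactamase from an Upstream Activator Sequence; 16 hr compound exposure at 37C, then 2 h LiveBLAzer B/G FRET substrate at room temperature, fluorescence read-out.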

[20] = biological target: Estrogen receptor beta (Homo sapiens) (UniProt Q92731); assay: qHTS assay to identify small molecule antagonists of the estrogen receptor beta (ER-beta) signaling pathway (AID 1259378; active = well fitted inhibition curve with a large enough effect in the signal ratio in the repeat runs, not every such curve was filed as active; the % refers to the signal ratio; note: potency is the fitted concentration of half-maximal effect)
Outline: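 ER-beta-UAS-bla HEK293T (GripTite) cells in 2% charcoal-stripped FBS medium were preincubated 6 hr at 37C, dosed with compound, then stimulated with 1 nM E2 (final) for 16 hr; beta-lactamase reporter read by B/G FRET fluorescence after 2 hr substrate loading.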
% is set by controls: 0 for no effect and ±100 for the full control effect.

CCOC(=O)NNc1nncc2ccccc12
inactive: outcome [1] | Potency [2] | Potency [3] | outcome [4] | Potency [5] | Potency [6] | Potency [7] | outcome [8] | Potency [9] | PLD induction [10] -1.23% [at 7.66 µM] | Potency [11] | outcome [12] | Potency [13] | Potency [14] | outcome [15] | Potency [16] | Potency [17] | Potency [18]

OCc1cccnc1
inactive: outcome [1] | Potency [2] | Potency [3] | outcome [4] | Potency [5] | Potency [6] | Potency [7] | outcome [8] | Potency [9] | outcome [10] | Potency [11] | outcome [12] | Potency [13] | Potency [14] | Potency [16] | Potency [17] | Potency [18]

O=C(CC(C(=O)OC1CCCCC1)S(=O)(=O)O)OC1CCCCC1 (stereo unspecified)
inactive: outcome [1] | Potency [2] | Potency [3] | outcome [4] | Potency [5] | Potency [6] | Potency [7] | outcome [8] | Potency [11] | outcome [12] | Potency [13] | Potency [14] | outcome [15] | Potency [16] | Potency [19] | Potency [20] | Potency [17] | Potency [18]

CCCCC(CC)COC(=O)CCCCC(=O)OCC(CC)CCCC (stereo unspecified)
inactive: outcome [1] | Potency [2] | Potency [3] | outcome [4] | Potency [5] | Potency [6] | Potency [7] | outcome [8] | Potency [9] | Potency [11] | outcome [12] | Potency [13] | Potency [14] | Potency [16] | Potency [19] | Potency [20] | Potency [17] | Potency [18]

C/C=C1/CC2C=CC1C2 (stereo unspecified)
inactive: outcome [1] | Potency [2] | Potency [3] | outcome [4] | Potency [5] | Potency [6] | Potency [7] | outcome [8] | Potency [9] | Potency [11] | outcome [12] | Potency [13] | Potency [14] | outcome [15] | Potency [16] | Potency [17] | Potency [18]

CCCCCCCCCCCCCCO
inactive: outcome [1] | Potency [2] | Potency [3] | outcome [4] | Potency [5] | Potency [6] | Potency [7] | outcome [8] | Potency [9] | Potency [11] | outcome [12] | Potency [13] | Potency [14] | Potency [16] | Potency [19] | Potency [20] | Potency [17] | Potency [18]

COS(C)(=O)=O
inactive: outcome [1] | Potency [2] | Potency [3] | outcome [4] | Potency [5] | Potency [6] | Potency [7] | outcome [8] | Potency [9] | Potency [11] | outcome [12] | Potency [13] | Potency [14] | outcome [15] | Potency [16] | Potency [17] | Potency [18]

O=c1[nH]nnc2ccccc12
inactive: outcome [1] | Potency [2] | Potency [3] | outcome [4] | Potency [5] | Potency [6] | Potency [7] | outcome [8] | Potency [11] | outcome [12] | Potency [13] | Potency [14] | outcome [15] | Potency [16] | Potency [19] | Potency [20] | Potency [17] | Potency [18]

CC(O)COCC(C)O (stereo unspecified)
inactive: outcome [1] | Potency [2] | Potency [3] | outcome [4] | Potency [5] | Potency [6] | Potency [7] | outcome [8] | Potency [9] | Potency [11] | outcome [12] | Potency [13] | Potency [14] | outcome [15] | Potency [16] | Potency [17] | Potency [18]

COc1ccc2cc([C@H](C)C(=O)O)ccc2c1
inactive: outcome [1] | Potency [2] | Potency [3] | outcome [4] | Potency [5] | Potency [6] | Potency [7] | outcome [8] | outcome [10] | Potency [11] | outcome [12] | Potency [13] | Potency [14] | outcome [15] | Potency [16] | Potency [17] | Potency [18]

CCCCCCCCCC
inactive: outcome [1] | Potency [2] | Potency [3] | outcome [4] | Potency [5] | Potency [6] | Potency [7] | outcome [8] | Potency [9] | Potency [11] | outcome [12] | Potency [13] | Potency [14] | outcome [15] | Potency [16] | Potency [19] | Potency [20] | Potency [17] | Potency [18]

c1ccc(OCCOc2ccccc2)cc1
inactive: outcome [1] | Potency [2] | Potency [3] | outcome [4] | Potency [5] | Potency [6] | Potency [7] | outcome [8] | Potency [9] | outcome [12] | Potency [13] | Potency [14] | Potency [16] | Potency [19] | Potency [20] | Potency [17] | Potency [18]
active: Potency [11] 27.3 µM

CCCCCCCC(=O)OC
inactive: outcome [1] | Potency [2] | Potency [3] | outcome [4] | Potency [5] | Potency [6] | Potency [7] | outcome [8] | Potency [9] | Potency [11] | outcome [12] | Potency [13] | Potency [14] | Potency [16] | Potency [19] | Potency [20] | Potency [17] | Potency [18]

CCCCC(CC)COC(=O)C(C#N)=C(c1ccccc1)c1ccccc1 (stereo unspecified)
active: Potency [20] 19.3 µM
inactive: outcome [1] | Potency [2] | Potency [3] | outcome [4] | Potency [5] | Potency [6] | Potency [7] | outcome [8] | outcome [10] | Potency [11] | outcome [12] | Potency [13] | Potency [14] | Potency [16] | Potency [19] | Potency [17] | Potency [18]

Cc1ccc(N(C)C)cc1
inactive: outcome [1] | Potency [2] | Potency [3] | outcome [4] | Potency [5] | Potency [6] | Potency [7] | outcome [8] | Potency [9] | Potency [11] | outcome [12] | Potency [13] | Potency [14] | outcome [15] | Potency [16] | Potency [19] | Potency [20] | Potency [17] | Potency [18]

Cc1cccc(O)c1
inactive: outcome [1] | Potency [2] | Potency [3] | outcome [4] | Potency [5] | Potency [6] | Potency [7] | outcome [8] | Potency [9] | Potency [11] | outcome [12] | Potency [13] | Potency [14] | outcome [15] | Potency [16] | Potency [19] | Potency [20] | Potency [17] | Potency [18]
